# Measurements reported in PubChem BioAssay (NCATS).
# Inconclusive results are not listed. Active and inactive are the calls of the source. Calls come from the whole dose curve; as a rule, active = well fitted inhibition curve with a large enough effect; inconclusive = small, poorly fitted or top-dose-only effect; inactive = flat fitted curve, though single readings scatter.
# Biological target: Glutathione peroxidase 1 (Homo sapiens) (UniProt P07203)
# Experiment: Primary qHTS Assay for Inhibitors of Recombinant Selenoprotein Glutathione Peroxidase 1 (GPX1) (AID 1845191); note: nearly all actives have a fitted effect of over 65% in size
# Settings: recombinant GPX1, GR-coupled NADPH fluorescence, 15 min; series mostly up to 48.8 µM; activity, negative = inhibition: at the top concentration
# Procedure, shortened: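 GR-coupled readout: NADPH consumption tracked by fluorescence, ex 340/em 450 nm, at t=0 and after 15 min at RT. Final mix 10 nM GPX1, 1 mM GSH, 0.5 mM CHP, 0.5 mM NADPH, 100 nM GR, 0.01% BSA, following 30 min enzyme–compound preincubation.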
# % is set by controls: 0 for no effect and ±100 for the full control effect.
# Chain of Glutathione peroxidase 1 (Homo sapiens) (P07203 whole entry, looked up): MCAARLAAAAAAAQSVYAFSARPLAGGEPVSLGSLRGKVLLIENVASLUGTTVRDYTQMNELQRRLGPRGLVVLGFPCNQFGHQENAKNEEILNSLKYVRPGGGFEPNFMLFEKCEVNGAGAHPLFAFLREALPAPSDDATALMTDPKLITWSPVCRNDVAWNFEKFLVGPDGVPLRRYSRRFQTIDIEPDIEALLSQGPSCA
SMILES,"activity, negative = inhibition",outcome,Potency
C=C1CC[C@@H](O)[C@]2(C)CC[C@H]3C(=C)C(=O)O[C@@H]3[C@@H]12,-13.2% (inactive),,
CC(C)c1cccc(C(C)C)c1NC(=O)Nc1ccc(Sc2ccc([N+](=O)[O-])cc2)cc1,,inactive,
OC1CCC(Nc2nc(-c3ccccc3)nc3[nH]ccc23)CC1 (configuration not stated),-15.5% (inactive),,
CC(/C=C/C(=O)NO)=C\[C@@H](C)C(=O)c1ccc(N(C)C)cc1,,,inactive
CC[C@H](C(=O)Nc1ccccc1N1CCCC1)c1ccccc1,-11.7% (inactive),,
CC(C)(C)C1CCN(C(=O)n2ncc(C(O)(c3ccccc3)c3ccccc3)n2)CC1,-19% (inactive),,
CCOc1ccc(CCNC(=O)c2cc3sc(Cl)cc3n2C)cc1OCC,-6.97% (inactive),,
C[C@@H](NC(=O)C(=O)c1c[nH]c2ccc([N+](=O)[O-])cc12)c1ccccc1,-17.1% (inactive),,
C#CCNCc1cc2cc(OCc3ccccc3)ccc2[nH]1,,inactive,
O=S(=O)(Nc1ccccc1N1CCCCC1)c1ccc(Cl)s1,-4.29% (inactive),,
CC(C)(C)OC(=O)c1ncn2c1C(C)(C)Nc1ccccc1-2,-9.21% (inactive),,
COc1cc2c(cc1O)C1(Cc3ccc4c(c3C1O)OCO4)[N+](C)([O-])CC2 (configuration not stated),,inactive [at 27.7 µM],
C=CS(=O)(=O)NC1CCN(C(=O)CNc2cc(I)c(Cl)cc2OC)CC1,,inactive,
O=S(=O)(NCc1ccccn1)c1ccc(Br)c2ccccc12,-18.3% (inactive),,
CC(C)/C=C1\NC(=O)C(C(C)C)n2c1nc1ccccc1c2=O (configuration not stated),,inactive [at 27.7 µM],
CCN(CC)C(=O)C(c1ccccc1)N1CCN(c2ccc(NC(=O)c3ccccc3-c3cccnc3)cc2F)CC1 (configuration not stated),,inactive,
COc1cc2ncnc(Nc3ccc(F)c(Cl)c3)c2cc1O,-14.1% (inactive),,
